From PubChem BioAssay (Tox21) come the findings set out here.

In assay [1] the target is Progesterone receptor (Homo sapiens) (UniProt P06401). Kind of assay: qHTS assay to identify small molecule agonists of the progesterone receptor (PR) signaling pathway (AID 1346784; calls by dose curve; note: nearly all actives have a fitted effect of over 30% in size). A digest of the protocol: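 Reporter assay, GripTite PR-UAS-bla HEK 293T cells: 16 hr exposure to DMSO-dissolved compounds at 37C, 5% CO2, in steroid-depleted (2% charcoal-stripped FBS) medium; beta-lactamase measured by FRET fluorescence.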
Chain of Progesterone receptor (Homo sapiens) (P06401 whole entry, looked up): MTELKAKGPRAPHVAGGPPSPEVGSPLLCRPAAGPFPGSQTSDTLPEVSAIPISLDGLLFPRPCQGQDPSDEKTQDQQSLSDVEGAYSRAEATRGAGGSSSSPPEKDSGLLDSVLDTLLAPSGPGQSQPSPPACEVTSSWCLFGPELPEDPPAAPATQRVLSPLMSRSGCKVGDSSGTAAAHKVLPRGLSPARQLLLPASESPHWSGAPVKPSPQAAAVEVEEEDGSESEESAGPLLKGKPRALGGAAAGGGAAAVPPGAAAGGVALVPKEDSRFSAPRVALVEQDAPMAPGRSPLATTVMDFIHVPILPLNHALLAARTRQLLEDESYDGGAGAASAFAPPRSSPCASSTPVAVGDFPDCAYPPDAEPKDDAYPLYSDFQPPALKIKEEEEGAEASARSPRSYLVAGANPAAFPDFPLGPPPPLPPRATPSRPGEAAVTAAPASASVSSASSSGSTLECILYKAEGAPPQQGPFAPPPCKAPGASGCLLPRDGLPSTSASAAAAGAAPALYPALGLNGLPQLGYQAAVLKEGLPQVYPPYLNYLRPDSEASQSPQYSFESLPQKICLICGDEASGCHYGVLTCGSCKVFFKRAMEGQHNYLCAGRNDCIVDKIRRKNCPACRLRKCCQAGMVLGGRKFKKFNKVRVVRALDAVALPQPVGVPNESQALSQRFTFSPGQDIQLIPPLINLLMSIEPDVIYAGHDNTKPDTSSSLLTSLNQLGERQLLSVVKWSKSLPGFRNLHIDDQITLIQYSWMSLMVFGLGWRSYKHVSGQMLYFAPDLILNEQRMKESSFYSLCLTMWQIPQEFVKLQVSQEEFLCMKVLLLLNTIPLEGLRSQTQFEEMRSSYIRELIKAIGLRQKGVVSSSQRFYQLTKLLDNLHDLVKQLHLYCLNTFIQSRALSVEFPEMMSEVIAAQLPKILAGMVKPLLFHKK

For assay [2] the target is unchanged. Kind of assay: qHTS assay to identify small molecule antagonists of the progesterone receptor (PR) signaling pathway (AID 1346795; active = well fitted inhibition curve with a large enough effect in the signal ratio in the repeat runs, not every such curve was filed as active; the % refers to the signal ratio). In outline:
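Stimulus R5020 at 1 nM final; cells HEK293T PR-UAS-bla; medium with 2% charcoal-stripped FBS; compound exposure 16 hr at 37C, 5% CO2; detection by FRET beta-lactamase substrate, 2 hr, room temperature.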
(Quantitative high-throughput screening tests each substance at several concentrations.)

Assay [3] is described as follows: qHTS assay to identify small molecule antagonists of the progesterone receptor (PR) signaling pathway - cell viability counter screen (AID 1346798). Note: series mostly up to about 92 µM; nearly all actives have a fitted effect of over 50% in size. In outline:
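In the same plates used for the beta-lactamase readout, cell viability of compound- and R5020-treated PR-UAS-bla HEK293T cells (16 hr, 37C) was assessed by CellTiter-Glo luminescence.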

A short description of assay [4]: qHTS assay to identify small molecule agonists of the progesterone receptor (PR) signaling pathway - cell viability counter screen (AID 1346799; calls by dose curve; note: nearly all actives have a fitted effect of over 45% in size). In outline:
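Multiplexed viability read: CellTiter-Glo luminescence, 30 min RT, following LiveBLAzer FRET measurement on PR-UAS-bla HEK293T cells exposed to compounds 16 hr.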

The nature of assay [5]: qHTS assay to identify small molecule antagonists of the TGF-beta/Smad signaling pathway - cell viability counter screen (AID 1346824). Note: nearly all actives have a fitted effect of over 50% in size. In outline:
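SBE-bla HEK 293T cells were plated overnight at 37 C, then given compounds in DMSO plus TGF-beta1 (added as 0.25 ng/mL solution) for 5 hr. After the bla read, CellTiter-Glo was added to the same wells and luminescence read after 30 min at room temperature.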

Assay [6] is described as follows: qHTS assay to identify small molecule agonists of the TGF-beta/Smad signaling pathway - cell viability counter screen (AID 1346829). Note: top concentration of the series differs between compounds; nearly all actives have a fitted effect of over 45% in size. A digest of the protocol: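 In parallel with the Smad reporter read, viability of HEK 293T cells stably carrying SBE-bla is quantified by ATP luminescence following 5 hr compound treatment.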
Assay [7] can be described thus: qHTS assay to identify small molecule agonists of the TGF-beta/Smad signaling pathway (AID 1346859; active = well fitted activation curve with a large enough effect in the signal ratio in the repeat runs, not every such curve was filed as active; the % refers to the signal ratio; note: series mostly up to about 77 µM). A digest of the protocol:
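Screening used HEK 293T SBE-bla cells at 4,000/well. Test agents: 5 hr, 37 C. Detection: FRET substrate, 2 hr RT, then excitation 405 nm with emissions at 460 and 530 nm.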

Assay [8] addresses Thyrotropin-releasing hormone receptor (Homo sapiens) (UniProt P34981). Kind of assay: qHTS assay to identify small molecule agonists of the thyrotropin-releasing hormone receptor (TRHR) signaling pathway (AID 1346891; calls by dose curve; note: series mostly up to about 58 µM). In outline: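 Readout was intracellular calcium fluorescence in TRHR-Hek293 cells. Cells were incubated 18 h, dye-loaded 2 h at 37 °C, and treated with compound in agonist mode.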

Assay [9] in a line: Human pregnane X receptor (PXR) small molecule agonists, qHTS cell viability counter screen (AID 1346977). Note: nearly all actives have a fitted effect of over 50% in size. In outline: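 In each well, the PXR reporter HepG2 line was checked for viability: CellTiter-Fluor reagent added 23hr post-dosing, fluorescence read after 1hr incubation at 37C.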
The nature of assay [10]: Caspase-3/7 induction in HepG2 cells by small molecules, qHTS assay (AID 1346978). Note: nearly all actives have a fitted effect of over 15% in size. A digest of the protocol:
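Wild-type HepG2 cells (2,000/well) were settled 5 h at 37 C, 5% CO2, then exposed to compounds in DMSO for 17 h. Caspase-3/7 activity was read by luminescence 30 min after adding Caspase-Glo 3/7 reagent at room temperature.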

A short description of assay [11]: Caspase-3/7 induction in CHO-K1 cells by small molecules, qHTS cell viability counter screen (AID 1346979). Note: nearly all actives have a fitted effect of over 35% in size. A digest of the protocol: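 Following a 5hr settling period, CHO-K1 cells at 1,500 per well received DMSO-dissolved compounds. Cell viability was quantified 16hr later by CellTiter-Fluor fluorescence, measured after 1hr with reagent at 37C.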
Assay [12] can be described thus: Caspase-3/7 induction in CHO-K1 cells by small molecules, qHTS assay (AID 1346980). Note: nearly all actives have a fitted effect of over 15% in size. In outline: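 Wild-type cells were seeded at 1,500 per well and settled 5 hr at 37 C, 5% CO2, then exposed to DMSO-dissolved compounds for 17 hr. Caspase-Glo 3/7 reagent was added, and luminescence was read after 30min at room temperature.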
Assay [13] is described as follows: Caspase-3/7 induction in HepG2 cells by small molecules, qHTS cell viability counter screen (AID 1346981). Note: series mostly up to about 92 µM; nearly all actives have a fitted effect of over 30% in size. In outline: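 Treatment of HepG2 cells with DMSO-delivered compounds ran 16 hr at 37 C following a 5-hr pre-incubation of 2,000 cells/well. CellTiter-Fluor fluorescence, read after 1 hr, served as the viability measure in a qHTS format.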
Assay [14] deals with Nuclear receptor subfamily 1 group I member 2 (Homo sapiens) (UniProt O75469). Kind of assay: Human pregnane X receptor (PXR) small molecule agonists, qHTS assay (AID 1346982). Note: nearly all actives have a fitted effect of over 35% in size. In outline:
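Stable HepG2 line reporting PXR-mediated CYP3A4 expression via luciferase. Treatment: 24 hr with compounds in DMSO at 37 C. Detection: ONE-Glo luminescence.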

Assay [15] deals with Nuclear receptor subfamily 1 group I member 2 (Rattus norvegicus) (UniProt Q9R1A7). Kind of assay: Rat pregnane X receptor (rPXR) activation by small molecules, qHTS assay (AID 1346983). Note: nearly all actives have a fitted effect of over 20% in size. As to conditions: rPXR luciferase reporter cells, One-Glo luminescence, 24 h; hits give high values. In outline: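 Cell-based rPXR luciferase reporter assay, 2,000 cells per well, rested 5hr at 37 C before compound addition in DMSO, then 24 hr at 37 C. One-Glo reagent was added and luminescence read after 30 min at room temperature.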
Chain of Nuclear receptor subfamily 1 group I member 2 (Rattus norvegicus) (Q9R1A7 whole entry, looked up): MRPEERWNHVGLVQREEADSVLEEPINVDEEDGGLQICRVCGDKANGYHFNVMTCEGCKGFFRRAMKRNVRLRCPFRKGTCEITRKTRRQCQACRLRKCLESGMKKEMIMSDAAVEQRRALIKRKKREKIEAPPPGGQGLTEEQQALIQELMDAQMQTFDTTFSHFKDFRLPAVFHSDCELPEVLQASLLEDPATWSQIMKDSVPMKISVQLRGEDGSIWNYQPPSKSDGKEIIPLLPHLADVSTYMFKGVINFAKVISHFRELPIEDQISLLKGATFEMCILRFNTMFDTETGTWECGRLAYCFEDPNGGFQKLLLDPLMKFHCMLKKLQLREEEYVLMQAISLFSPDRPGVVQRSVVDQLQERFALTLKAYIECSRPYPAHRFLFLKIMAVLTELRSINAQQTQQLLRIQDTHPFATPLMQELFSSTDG

The target in assay [16] is Nuclear receptor subfamily 1 group I member 2 (Homo sapiens) (UniProt O75469). Kind of assay: CYP3A4 induction through human pregnane X receptor (PXR) by small molecules, qHTS assay (AID 1346984). Note: nearly all actives have a fitted effect of over 40% in size. A digest of the protocol:
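After 24 h at 37C with compound, DPX-2 cells (HepG2, co-transfected PXR response element and CYP3A4 promoter-luciferase) got 3uM final P450-Glo Luciferin-IPA for 3 h; One-Glo luminescence followed.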

The target is the same in assay [17]. Kind of assay: Human pregnane X receptor (PXR) activation by small molecules, qHTS assay (AID 1346985). Note: nearly all actives have a fitted effect of over 40% in size. In outline:
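DPX-2 cells (HepG2 co-transfected with a PXR response element and a CYP3A4-promoter luciferase construct) were seeded at 2,000 per well, rested 5 hr at 37C, then exposed to DMSO-dissolved compounds for 24 hr. Activation was read as luciferase luminescence.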

Assay [18] deals with Cytochrome P450 2D6 (Homo sapiens) (UniProt P10635). Kind of assay: Cytochrome P450 Family 2 Subfamily D Member 6 (CYP2D6) small molecule antagonists: luciferase reporter qHTS assay (AID 1671196). Note: series mostly up to about 120 µM; nearly all actives have a fitted effect of over 50% in size. In outline:
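Chemicals tested for interference with CYP2D6 activity; proluciferin substrate, NADPH regeneration, 1 h at room temperature, luminescent detection.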
For orientation: A reporter such as luciferase makes a cellular process visible.

For assay [19], the target named is Cytochrome P450 2C19 (Homo sapiens) (UniProt P33261). Kind of assay: Cytochrome P450 Family 2 Subfamily C Member 19 (CYP2C19) small molecule antagonists: luciferase reporter qHTS assay (AID 1671197). Note: nearly all actives have a fitted effect of over 65% in size. Note: potency is the fitted concentration of half-maximal effect. A digest of the protocol:
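Compounds were tested on CYP2C19 activity via proluciferin conversion to luciferin. The 37C, 1 h reaction followed NADPH addition; detection reagent stopped it.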

The target of assay [20] is Thyrotropin-releasing hormone receptor (Homo sapiens) (UniProt P34981). Kind of assay: qHTS assay to identify small molecule antagonists of the thyrotropin-releasing hormone receptor (TRHR) signaling pathway (AID 1346877; active = well fitted inhibition curve with a large enough effect in the repeat runs, not every such curve was filed as active; note: series mostly up to about 51 µM). In outline:
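Overnight-plated (18 h, 37 °C) HEK293 cells expressing TRHR were dye-loaded 2 h, treated with compound, then stimulated with TRH at 1 nM final. Fluorescence intensity was captured every second for 3 min.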

Each structure is given as a SMILES string. A number with no mark means an inactive call. Results filed as inconclusive are left out. The source made the active and inactive calls. Unless noted, calls come from the whole dose curve; as a rule, active = well fitted curve in the direction sought with a large enough effect in the repeat runs; inconclusive = weak or mixed curves; inactive = no such curve, though single readings can be large; an effect the other way counts as inactive or inconclusive.
% is set by controls: 0 for no effect and ±100 for the full control effect.

Chain of Cytochrome P450 2D6 (Homo sapiens) (P10635 whole entry, looked up): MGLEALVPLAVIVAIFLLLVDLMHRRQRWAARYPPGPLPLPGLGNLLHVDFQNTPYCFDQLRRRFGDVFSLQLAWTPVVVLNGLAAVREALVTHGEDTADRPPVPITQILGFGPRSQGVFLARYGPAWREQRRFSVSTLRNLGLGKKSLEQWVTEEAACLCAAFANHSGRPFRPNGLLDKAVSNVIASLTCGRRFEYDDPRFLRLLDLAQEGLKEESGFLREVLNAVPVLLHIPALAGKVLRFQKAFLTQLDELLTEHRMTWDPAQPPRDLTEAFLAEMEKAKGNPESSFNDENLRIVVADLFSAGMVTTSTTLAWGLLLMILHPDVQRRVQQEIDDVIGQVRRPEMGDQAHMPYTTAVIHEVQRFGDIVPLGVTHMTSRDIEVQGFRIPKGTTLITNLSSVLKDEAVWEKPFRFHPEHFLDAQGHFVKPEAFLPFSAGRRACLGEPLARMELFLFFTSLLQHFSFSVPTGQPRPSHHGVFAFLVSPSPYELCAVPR
Chain of Thyrotropin-releasing hormone receptor (Homo sapiens) (P34981 whole entry, looked up): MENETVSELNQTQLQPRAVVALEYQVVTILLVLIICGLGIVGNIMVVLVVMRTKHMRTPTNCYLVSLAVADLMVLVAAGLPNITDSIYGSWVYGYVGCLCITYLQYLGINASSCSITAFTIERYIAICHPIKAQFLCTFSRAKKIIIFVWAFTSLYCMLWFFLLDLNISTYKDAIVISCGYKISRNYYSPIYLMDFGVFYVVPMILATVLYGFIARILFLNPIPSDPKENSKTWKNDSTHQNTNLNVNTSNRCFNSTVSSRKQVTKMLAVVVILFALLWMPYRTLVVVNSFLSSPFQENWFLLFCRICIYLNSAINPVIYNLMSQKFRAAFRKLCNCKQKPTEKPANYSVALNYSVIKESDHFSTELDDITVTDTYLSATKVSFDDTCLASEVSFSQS
Chain of Cytochrome P450 2C19 (Homo sapiens) (P33261 whole entry, looked up): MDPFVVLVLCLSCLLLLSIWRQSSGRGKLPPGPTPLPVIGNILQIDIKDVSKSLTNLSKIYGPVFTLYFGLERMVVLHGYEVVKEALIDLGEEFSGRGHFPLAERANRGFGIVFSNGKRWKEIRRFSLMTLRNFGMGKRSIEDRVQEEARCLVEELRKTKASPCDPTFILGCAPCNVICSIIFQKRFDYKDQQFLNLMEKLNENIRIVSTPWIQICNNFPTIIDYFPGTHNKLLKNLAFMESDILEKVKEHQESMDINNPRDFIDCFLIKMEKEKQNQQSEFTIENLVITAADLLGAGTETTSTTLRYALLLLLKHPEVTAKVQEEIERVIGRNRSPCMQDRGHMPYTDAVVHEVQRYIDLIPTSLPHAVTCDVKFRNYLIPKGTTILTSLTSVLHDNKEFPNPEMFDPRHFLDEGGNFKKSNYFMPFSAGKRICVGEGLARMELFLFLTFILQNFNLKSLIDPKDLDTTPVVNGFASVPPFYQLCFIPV
Chain of Nuclear receptor subfamily 1 group I member 2 (Homo sapiens) (O75469 whole entry, looked up): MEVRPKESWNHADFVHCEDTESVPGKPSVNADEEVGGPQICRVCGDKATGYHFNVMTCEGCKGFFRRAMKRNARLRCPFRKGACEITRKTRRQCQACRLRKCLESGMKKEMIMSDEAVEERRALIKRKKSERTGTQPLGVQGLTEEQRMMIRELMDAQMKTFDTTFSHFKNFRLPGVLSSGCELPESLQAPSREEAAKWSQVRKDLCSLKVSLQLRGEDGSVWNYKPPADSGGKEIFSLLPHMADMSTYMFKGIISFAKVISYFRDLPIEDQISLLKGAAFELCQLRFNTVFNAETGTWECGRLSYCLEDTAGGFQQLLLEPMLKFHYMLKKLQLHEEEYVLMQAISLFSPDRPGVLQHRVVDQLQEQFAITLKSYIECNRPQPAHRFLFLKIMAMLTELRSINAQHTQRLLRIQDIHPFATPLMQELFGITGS

As for `Nc1ccc(S(=O)(=O)Nc2ccc(Cl)nn2)cc1`, the Potency entry in [1], in [2], in assay [3], in assay [4], in [9] and in assay [10] was “inactive” each time. For the same compound, the Potency result in assay [11], in assay [13], in [14], in [16], in assay [17] and in assay [18] was “inactive” each time. Moreover, the Potency entry in [19] is “inactive”. For the same compound, the call in assay [5], in assay [6], in assay [7], in [8] and in assay [12] was inactive. The max activation in [15] was -0.0524%.
On to `CC(C)=CCOC(=O)c1ccccc1`, for which the Potency result in [1], in assay [2], in assay [3], in assay [4], in assay [9] and in assay [10] was “inactive” in each case. The Potency result in [11], in [14], in [18] and in assay [19] was “inactive” each time. For the same compound, the compound was called inactive in [5], in assay [6], in assay [7], in assay [8] and in assay [12].
Turning to `O=C(O)C(=O)Cc1ccccc1`, the Potency result in assay [1], in assay [2], in assay [3], in assay [4], in [9] and in [10] was “inactive” throughout. The Potency result in [13] and in [14] was “inactive” throughout. Besides, the compound was classed as inactive in assay [5], in assay [6], in assay [7], in assay [20] and in assay [12].
Turning to `Cc1c(I)c(=O)n(-c2ccccc2)n1C`, the Potency result in assay [1], in assay [2], in assay [3], in [4], in assay [9] and in assay [10] was “inactive” throughout. Further, the Potency entry in [11], in assay [13], in assay [14], in assay [17], in [18] and in assay [19] was “inactive” in each case. Further, the outcome in assay [5], in [6], in assay [7], in assay [8] and in [12] was inactive. Moreover, in assay [15], the max activation is -0.919%.
For the compound `COCCc1ccc(OCC2CO2)cc1` (stereo not drawn), the Potency entry in assay [1], in [2], in assay [3], in assay [4], in assay [9] and in assay [10] was “inactive” throughout. Also, the Potency entry in assay [11], in assay [13], in assay [14], in [18] and in assay [19] was “inactive” each time. Further, the compound was classed as inactive in assay [5], in [6], in assay [7], in [8] and in assay [12].
Regarding `CCCCOC(=O)c1ccccc1`, the Potency entry in assay [1], in assay [2], in [3], in [4], in assay [9] and in assay [10] was “inactive” each time. Also, the Potency result in [11], in assay [13], in assay [14] and in assay [18] was “inactive” each time. In addition, the compound was classed as inactive in [5], in assay [6], in assay [7], in assay [20] and in [12].
For `O=C1CC(c2ccc(Cl)cc2)CC(=O)N1`, the Potency result in [1], in assay [2], in [3], in assay [4], in assay [9] and in [13] was “inactive” each time. For the same compound, the Potency result in [14] and in [19] was “inactive” throughout. Moreover, the compound was called inactive in assay [5], in [6], in [7], in [20], in assay [8] and in [12].
In the case of `COC(=O)CCc1ccc(OCC(O)CNC(C)C)cc1` (stereo not drawn), the Potency entry in assay [1], in assay [2], in assay [3], in [4], in assay [9] and in assay [13] was “inactive” throughout. For the same compound, the Potency entry in [14] and in assay [19] was “inactive” throughout. For the same compound, the outcome in assay [5], in assay [6], in assay [7], in assay [20], in [8] and in [12] was inactive.
As to `CCO[Si](CCCS)(OCC)OCC`, the Potency entry in [1], in assay [2], in assay [3], in assay [4], in assay [9] and in assay [11] was “inactive” throughout. Besides, the Potency result in [13] and in assay [14] was “inactive” in each case. In addition, the outcome in assay [5], in assay [6], in [7], in assay [20] and in [12] was inactive. Besides, the Potency in assay [19] is 35.6 µM (active).
